Assay results published in ChEMBL document CHEMBL3433997, “St. Jude Leishmania screening dataset” (2016).

Legend:
Format in all cases: functional
[1] = target: Solute carrier family 2, facilitated glucose transporter member 1 (Homo sapiens) (UniProt P11166); assay: ST_JUDE_LEISH: Cytotoxicity at 2uM final concentration against transgenic Leishmania Mexicana promastigotes LmGLUT1 that are glucose transport deficient and complemented with the human glucose transporter GLUT1. Activity is measured by DNA content using SYBR green in vitro
Chain of Solute carrier family 2, facilitated glucose transporter member 1 (Homo sapiens) (P11166 whole entry): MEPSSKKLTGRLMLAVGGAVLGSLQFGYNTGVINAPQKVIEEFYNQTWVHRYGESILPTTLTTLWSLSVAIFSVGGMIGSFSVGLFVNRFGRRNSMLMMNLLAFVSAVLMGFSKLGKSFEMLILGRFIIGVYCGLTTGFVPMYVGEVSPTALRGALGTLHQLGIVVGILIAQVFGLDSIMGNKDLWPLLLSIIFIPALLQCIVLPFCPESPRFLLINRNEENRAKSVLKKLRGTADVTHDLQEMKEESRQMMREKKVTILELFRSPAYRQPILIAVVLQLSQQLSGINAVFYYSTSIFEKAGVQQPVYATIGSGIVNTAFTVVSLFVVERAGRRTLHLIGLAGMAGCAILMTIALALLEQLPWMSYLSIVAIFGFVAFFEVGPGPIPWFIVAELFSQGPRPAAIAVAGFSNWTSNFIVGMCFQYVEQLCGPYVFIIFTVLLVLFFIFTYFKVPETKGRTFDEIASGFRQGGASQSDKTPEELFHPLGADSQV

[2] = target: Hexose transporter 1 (Plasmodium falciparum) (UniProt O97467); assay: ST_JUDE_LEISH: Cytotoxicity at 2uM final concentration against transgenic Leishmania Mexicana promastigotes LmPfHT that are glucose transport deficient and complemented with the Plasmodium falciparum hexose transporter. Activity is measured by DNA content using SYBR green in vitro
[3] = target: Glucose transporter (Leishmania mexicana) (UniProt O61059); assay: ST_JUDE_LEISH: Cytotoxicity at 2uM final concentration against transgenic Leishmania Mexicana promastigotes LmGT2 that are glucose transport deficient and complemented with the L. Mexicana glucose transporter 2. Activity is measured by DNA content using SYBR green in vitro

Row | SMILES | inhibition [1] [%] | inhibition [2] [%] | inhibition [3] [%]
1 | COc1ccc(Cn2c(Nc3cccc(C(F)(F)F)c3)nc3ccc(C(=O)NCCN4CCCC4)cc32)cc1Cl | 8.87 | 6.74 | 14.2
2 | Cc1ccc(F)c(CN2CCC(N3CC(c4ccccc4)(c4ccccc4)OC3=O)CC2)c1Cl | 10.4 | 9.52 | 9.68
3 | Cn1c(=O)c2nc(-c3ccc(Cl)cc3)nnc2n(CCCC#N)c1=O | 7.35 | 7.41 | 6.19
4 | Cc1ccc(C)c(NC(=O)CC2C(=O)N(c3ccccc3)C(=S)N2Cc2ccco2)c1 (stereo not given) | 4.9 | 5.73 | 5.93
5 | C=C(NC(=O)C1CCCCC1)C(=O)OC | -0.71 | 2.29 | 0.41
6 | O=S(=O)(c1ccccc1C(F)(F)F)C1CC2CCC(C1)N2S(=O)(=O)c1ccc(Cl)c(C(F)(F)F)c1 (stereo not given) | 4.13 | 2.35 | 0.74
7 | C#CCN(Cc1ccc2[nH]c(N)nc(=O)c2c1)c1ccc(C(=O)N[C@@H](CCC(=O)O)C(=O)O)cc1 | 4.21 | 3.35 | 3.66
8 | COc1ccc(CNC2CCN(C)CC2)cc1-c1ccc(S(=O)(=O)NC2CCC2)s1 | 1.49 | 4.46 | 0.46
9 | Cc1cc(NC(=O)Nc2ccc3nccc(N4CCN(C)CC4)c3c2)ccc1Br | -0.1 | 1.48 | 1.15
10 | c1cc(CNCCN2CCNCC2)cc(-c2ccc(-c3nc4ccccc4[nH]3)cc2)c1 | 18.3 | 16.8 | 13.2
11 | COc1ccc2nccc([C@@H](O)CN3CCC(NC(=O)C(c4ccsc4)N4CCN(c5ccccc5OC)CC4)CC3)c2c1 (stereo not given in full) | 1.93 | 1.41 | 0.49
12 | CN(C)CCNC(=O)c1ccc(-c2ccc3c(Nc4ccccc4)c(C(N)=O)cnc3c2)cc1 | 1.31 | 1.74 | 2.36
13 | C(=Cc1nc2ccccc2s1)c1ccc2c(c1)OCCO2 | 0.08 | 0.45 | -2.03
14 | COc1ccc2nccc(N3CCN(CCNCc4ccc5c(n4)NC(=O)CO5)CC3)c2n1 | 11.2 | 9.11 | 10.1
15 | COc1ccc(C2C(C(=O)Nc3ccc(C)cc3Br)c3ccccc3C(=O)N2C)cc1 (stereo not given) | 3.32 | 2.08 | 0.83
16 | CS(=O)(=O)CCNCc1cccc(-c2cc3c(Nc4ccc5c(cnn5Cc5ccccc5)c4)ncnc3s2)c1 | 2.62 | -0.73 | 0.63
17 | CCC1(CC)NC(N)=NC(=N)N1OCc1ccc(Cl)c(Cl)c1 | 4.32 | 3.75 | 4.43
18 | COc1cc(NCC(C)CNCc2cn(Cc3ccccc3)c3ccccc23)nc2ccccc12 (stereo not given) | 3.78 | 6.19 | 6.44

Row | SMILES | inhibition [1] [%] | inhibition [2] [%] | inhibition [3] [%]
19 | O=C(N[C@@H](CC1CCCCC1)C(=O)NC1CC1)c1ccc(O)c(-c2cccc(C(F)(F)F)c2)c1 | 3.48 | 2.6 | 3.88
20 | O=c1cc(NCCCCNCc2cccc(Cl)c2)[nH]c2ccccc12 | 3.6 | 3.79 | 1.87
21 | O=C(CN1CCCCC1)Nc1ccc(Nc2nccc(NCC(O)c3ccccc3)n2)cc1 (stereo not given) | 11.7 | 9.59 | 7.17
22 | O=C(c1cccc(-c2noc(C(F)(F)F)n2)c1)N1CCN(c2nsc3ccccc23)CC1 | -0.16 | -1.92 | -1.66
23 | CC[C@H]1CN(CCCC(=O)c2ccccc2)CC[C@H]1CCCc1ccnc2ccc(OC(=O)c3ccccc3)cc12 | 4.64 | 5.86 | 2.72
24 | CCc1cn2c3c(cc(C(=O)N[C@@H](Cc4ccccc4)[C@H](O)CNC4CC4)cc13)N(CC)S(=O)(=O)CC2 | -0.74 | -0.31 | 0.02
25 | NC(=O)N1CCN(Cc2ccc(Br)cc2)CC1 | 0.39 | 1.05 | 1
26 | COc1ccccc1C1CN(Cc2coc3ccccc3c2=O)Cc2ccccc2O1 (stereo not given) | 0.38 | 0.56 | 0.45
27 | Fc1ccc2[nH]c(-c3cccc(-c4cccc(CNCC5CCCO5)c4)c3)nc2c1 (stereo not given) | -0.33 | -0.14 | -1.55
28 | O=C(Nc1cccc(-c2nn3ccccc3c2-c2ccnc(Nc3cccc(F)c3)n2)c1)C1CCCCC1 | 1.19 | 2.83 | -1.4
29 | O=C(NCC1CCN(Cc2ccc(F)cc2)C1)c1cc(-c2cccc(C(F)(F)F)c2)cs1 (stereo not given) | -0.31 | -1.16 | -6.61
30 | N#Cc1ccc(C(=O)NC2CCN(CCCCCNC(=O)/C=C/c3ccc(Cl)c(Cl)c3)CC2)cc1 | 0.08 | 1.46 | -1.31
31 | CCn1c(-c2nonc2N)nc2cnc(Oc3cccc(NC(=O)c4ccc(OCCN5CCCCC5)cc4)c3)cc21 | 17.2 | 28.1 | 13.7
32 | CC(Oc1ccc(Cl)cc1)C(=O)Nc1cc(C(F)(F)F)ccc1-n1cncn1 (stereo not given) | 2.69 | 3.5 | 3.88
33 | Cc1cc2nc(-c3cccc(C(=O)NC4CCN(Cc5ccccc5)CC4)c3)[nH]c2cc1C | 1.16 | 1.99 | 1.84
34 | CC(C)[C@H](NC(=O)c1c(CN2CCC(N3CCCCC3)CC2)c(-c2ccccc2)nc2cc(O)ccc12)c1ccccc1 | 2.26 | 1.22 | 0.91
35 | CS(=O)(=O)NCCCNCc1ccc(-c2cccc(-c3nc4cc(F)ccc4[nH]3)c2)cc1 | -2.11 | 0.22 | -0.29
